In the supplement of paper PMC10849652:
The full data set covers some 7,900 targets. This sample favours those with a hit. About 0.6% of all pairs of compound and target were hits. Values without a mark were called inactive.

Columns and labels:
Experiment in all cases: log2 fold change, soluble protein after heating vs DMSO (PISA); higher = thermal stabilisation; K562 cells, 10 uM, 30 min; active = over 0.2 and 3.5 SD of the protein, either way, in both replicates (recomputed)
[1] = compound: C1=CC=C(C=C1)[C@H](COC2=CC3=C(C=C2)NC(=O)N3)NC(=O)C4=CC=CN(C4=O)CC5=CC(=C(C=C5)F)F
Procedure, shortened: (§1)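 Quantification of soluble protein used TMTpro 16plex LC-MS/MS, with channel sums equalised. Samples were the supernatant after 21,000xg for 90 min of pooled aliquots from K562 cells (2×10^6 cells/mL) treated with 10 μM compound for 30 min, heated for 3 min over 48°C-58°C, and extracted in PBS with 0.5% NP-40 at 4°C. Values, from duplicates, describe thermal stability against control samples on a log2 fold-change scale.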

[2] = compound: CC1=C(SC2=C1C(=N[C@H](C3=NN=C(N32)C)CC(=O)N)C4=CC=C(C=C4)Cl)C
Procedure, shortened: as §1

[3] = compound: CC1=C2C(=CC=C1)N=C(N(C2=O)C3=CC=CC=C3C)CN4C=NC5=C(N=CN=C54)N
Procedure, shortened: as §1

[4] = compound: Cc1sc2c(c1C)C(c1ccc(Cl)cc1)=N[C@@H](CC(=O)OC(C)(C)C)c1nnc(C)n1-2
Procedure, shortened: as §1

[5] = compound: c1ccc([C@@H]2C[C@H]2NC2CCNCC2)cc1
Procedure, shortened: as §1

RSRC2 (UniProt Q7L4I2)
log2 fold change [1]: 0.034 | log2 fold change [2]: 0 | log2 fold change [3]: -0.045 | log2 fold change [4]: 0.022 | log2 fold change [5]: 0.085

RHEB (UniProt Q15382)
log2 fold change [1]: 0.008 | log2 fold change [2]: 0.04 | log2 fold change [3]: 0.055 | log2 fold change [4]: -0.048 | log2 fold change [5]: -0.001

RNF187 (UniProt Q5TA31)
log2 fold change [1]: -0.047 | log2 fold change [2]: 0.07 | log2 fold change [3]: -0.033 | log2 fold change [4]: -0.083 | log2 fold change [5]: -0.033

SH3PXD2B (UniProt A1X283)
log2 fold change [1]: 0.07 | log2 fold change [2]: 0.029 | log2 fold change [3]: 0.001 | log2 fold change [4]: -0.038 | log2 fold change [5]: -0.046

SEPTIN5 (UniProt G3XAH0)
log2 fold change [1]: 0.002 | log2 fold change [2]: -0.014 | log2 fold change [3]: 0.061 | log2 fold change [4]: -0.043 | log2 fold change [5]: -0.031

RNF14 (UniProt Q9UBS8)
UniProt Q9UBS8, sequence (Q9UBS8 whole entry, looked up): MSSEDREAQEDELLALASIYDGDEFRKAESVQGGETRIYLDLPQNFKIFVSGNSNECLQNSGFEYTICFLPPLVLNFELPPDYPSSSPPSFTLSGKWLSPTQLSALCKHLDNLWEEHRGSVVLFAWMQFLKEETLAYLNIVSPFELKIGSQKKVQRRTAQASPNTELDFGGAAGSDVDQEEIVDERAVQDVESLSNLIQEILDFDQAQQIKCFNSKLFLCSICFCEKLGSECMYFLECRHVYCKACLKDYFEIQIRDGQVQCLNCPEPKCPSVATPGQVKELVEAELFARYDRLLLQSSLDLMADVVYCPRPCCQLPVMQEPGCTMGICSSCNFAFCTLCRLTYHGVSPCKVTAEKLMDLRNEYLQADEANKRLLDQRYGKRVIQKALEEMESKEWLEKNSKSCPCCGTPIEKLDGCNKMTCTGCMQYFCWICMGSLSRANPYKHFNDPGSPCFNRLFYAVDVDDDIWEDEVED
log2 fold change [1]: -0.031 | log2 fold change [2]: -0.005 | log2 fold change [3]: -0.048 | log2 fold change [4]: -0.013 | log2 fold change [5]: 0.03

RPP14 (UniProt O95059)
log2 fold change [1]: 0.044 | log2 fold change [2]: -0.023 | log2 fold change [3]: -0.028 | log2 fold change [4]: 0.002 | log2 fold change [5]: -0.009

REEP4 (UniProt Q9H6H4)
log2 fold change [1]: -0.004 | log2 fold change [2]: -0.034 | log2 fold change [3]: -0.023 | log2 fold change [4]: 0.081 | log2 fold change [5]: 0.003

SLC18B1 (UniProt Q6NT16)
log2 fold change [1]: 0.015 | log2 fold change [2]: 0.028 | log2 fold change [3]: 0.061 | log2 fold change [4]: 0.009 | log2 fold change [5]: -0.039

SCLT1 (UniProt Q96NL6)
log2 fold change [1]: 0.078 | log2 fold change [2]: 0.215 | log2 fold change [3]: 0.222 | log2 fold change [4]: 0.001 | log2 fold change [5]: -0.039

SAFB2 (UniProt K7EQU4)
log2 fold change [1]: -0.338

RAVER1 (UniProt E9PAU2)
log2 fold change [1]: -0.138 | log2 fold change [2]: -0.204 | log2 fold change [3]: 0.283 | log2 fold change [4]: -0.19 | log2 fold change [5]: 0.053

RNF41 (UniProt Q9H4P4)
log2 fold change [1]: 0.039

RBM8A (UniProt Q9Y5S9)
log2 fold change [1]: -0.02 | log2 fold change [2]: -0.005 | log2 fold change [3]: -0.062 | log2 fold change [4]: 0.029 | log2 fold change [5]: 0.045

RBIS (UniProt Q8N0T1)
log2 fold change [1]: 0.035 | log2 fold change [2]: -0.034 | log2 fold change [3]: -0.02 | log2 fold change [4]: 0.101 | log2 fold change [5]: 0

RPTOR (UniProt Q8N122)
UniProt Q8N122, sequence (Q8N122 whole entry, looked up): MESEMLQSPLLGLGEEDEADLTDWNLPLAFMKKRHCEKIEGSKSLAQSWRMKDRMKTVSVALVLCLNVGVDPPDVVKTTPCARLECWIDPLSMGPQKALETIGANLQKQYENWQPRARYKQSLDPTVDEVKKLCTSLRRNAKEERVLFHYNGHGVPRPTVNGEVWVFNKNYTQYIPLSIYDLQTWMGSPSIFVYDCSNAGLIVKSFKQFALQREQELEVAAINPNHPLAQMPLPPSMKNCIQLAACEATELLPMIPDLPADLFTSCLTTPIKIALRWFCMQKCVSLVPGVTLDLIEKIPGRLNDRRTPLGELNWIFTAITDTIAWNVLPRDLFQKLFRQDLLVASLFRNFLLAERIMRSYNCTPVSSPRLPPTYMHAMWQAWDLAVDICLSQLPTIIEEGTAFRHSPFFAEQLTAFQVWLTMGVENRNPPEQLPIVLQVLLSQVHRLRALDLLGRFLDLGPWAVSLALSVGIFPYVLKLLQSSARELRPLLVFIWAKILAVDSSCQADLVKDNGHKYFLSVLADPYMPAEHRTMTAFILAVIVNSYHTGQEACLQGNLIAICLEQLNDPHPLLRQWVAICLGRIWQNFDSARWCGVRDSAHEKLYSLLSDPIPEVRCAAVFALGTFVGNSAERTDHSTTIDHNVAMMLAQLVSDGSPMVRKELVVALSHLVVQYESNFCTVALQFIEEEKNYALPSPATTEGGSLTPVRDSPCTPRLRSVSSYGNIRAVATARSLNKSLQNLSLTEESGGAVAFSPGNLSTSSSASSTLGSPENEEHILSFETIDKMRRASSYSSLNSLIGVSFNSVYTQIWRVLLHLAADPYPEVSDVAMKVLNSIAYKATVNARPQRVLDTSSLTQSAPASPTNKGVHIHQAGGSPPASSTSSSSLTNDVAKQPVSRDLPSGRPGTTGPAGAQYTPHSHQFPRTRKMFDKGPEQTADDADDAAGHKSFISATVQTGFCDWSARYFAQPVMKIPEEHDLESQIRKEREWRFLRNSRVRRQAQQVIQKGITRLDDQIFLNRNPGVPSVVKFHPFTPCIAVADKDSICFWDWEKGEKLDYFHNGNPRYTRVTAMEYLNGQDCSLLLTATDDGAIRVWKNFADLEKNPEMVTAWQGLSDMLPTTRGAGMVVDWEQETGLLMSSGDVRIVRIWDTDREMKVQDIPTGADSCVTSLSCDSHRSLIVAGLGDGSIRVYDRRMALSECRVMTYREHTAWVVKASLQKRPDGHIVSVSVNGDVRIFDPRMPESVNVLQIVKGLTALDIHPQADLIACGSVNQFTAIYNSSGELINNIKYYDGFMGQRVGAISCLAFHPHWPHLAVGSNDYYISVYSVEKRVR
log2 fold change [1]: -0.022 | log2 fold change [2]: -0.015 | log2 fold change [3]: 0.095 | log2 fold change [4]: -0.02 | log2 fold change [5]: 0.032

SEC31A (UniProt O94979)
log2 fold change [1]: -0.067 | log2 fold change [2]: 0.034 | log2 fold change [3]: 0.09 | log2 fold change [4]: -0.03 | log2 fold change [5]: -0.006

RAB3D (UniProt O95716)
log2 fold change [1]: 0.023 | log2 fold change [2]: -0.105 | log2 fold change [3]: 0.007 | log2 fold change [4]: -0.082 | log2 fold change [5]: 0.201

RABGGTA (UniProt Q92696)
log2 fold change [1]: -0.105 | log2 fold change [2]: 0.084 | log2 fold change [3]: 0.035 | log2 fold change [4]: 0.014 | log2 fold change [5]: -0.024

RB1 (UniProt P06400)
log2 fold change [1]: -0.038 | log2 fold change [2]: 0.064 | log2 fold change [3]: 0.048 | log2 fold change [4]: 0.011 | log2 fold change [5]: 0

RPS3A (UniProt P61247)
log2 fold change [1]: 0.053 | log2 fold change [2]: -0.162 | log2 fold change [3]: -0.139 | log2 fold change [4]: 0.099 | log2 fold change [5]: 0

RDH10 (UniProt Q8IZV5)
log2 fold change [1]: 0.113 | log2 fold change [2]: 0.08 | log2 fold change [3]: 0.098 | log2 fold change [4]: -0.058 | log2 fold change [5]: -0.031

RAC1 (UniProt P63000)
log2 fold change [1]: -0.046 | log2 fold change [2]: 0.017 | log2 fold change [3]: -0.111 | log2 fold change [4]: -0.098 | log2 fold change [5]: 0.033

SERINC3 (UniProt Q13530)
log2 fold change [1]: -0.062 | log2 fold change [2]: 0.045 | log2 fold change [3]: 0.071 | log2 fold change [4]: -0.062 | log2 fold change [5]: 0.133

RABGAP1L isoform 3 (UniProt Q5R372)
log2 fold change [1]: 0.007 | log2 fold change [2]: 0.024 | log2 fold change [3]: 0.033 | log2 fold change [4]: -0.015 | log2 fold change [5]: -0.005

SKP1 (UniProt P63208)
log2 fold change [1]: -0.035 | log2 fold change [2]: -0.008 | log2 fold change [3]: 0 | log2 fold change [4]: -0.036 | log2 fold change [5]: -0.017

RRP36 (UniProt Q96EU6)
log2 fold change [1]: 0.119 | log2 fold change [2]: -0.266 | log2 fold change [3]: -0.228 | log2 fold change [4]: 0.245 | log2 fold change [5]: 0.019

RIOK2 (UniProt Q9BVS4)
log2 fold change [1]: 0.034 | log2 fold change [2]: -0.038 | log2 fold change [3]: -0.119 | log2 fold change [4]: 0.116 | log2 fold change [5]: -0.009

RAB8B (UniProt Q92930)
log2 fold change [1]: 0.004 | log2 fold change [2]: -0.006 | log2 fold change [3]: -0.222 | log2 fold change [4]: 0.033 | log2 fold change [5]: -0.062

RPA1 (UniProt P27694)
log2 fold change [1]: -0.032 | log2 fold change [2]: 0.025 | log2 fold change [3]: 0.087 | log2 fold change [4]: -0.047 | log2 fold change [5]: 0.011

RHOXF2 (UniProt Q9BQY4)
log2 fold change [1]: 0.004 | log2 fold change [2]: -0.031 | log2 fold change [3]: 0.024 | log2 fold change [4]: 0.012 | log2 fold change [5]: 0.057

SLC1A3 (UniProt P43003)
UniProt P43003, sequence (P43003 whole entry, looked up): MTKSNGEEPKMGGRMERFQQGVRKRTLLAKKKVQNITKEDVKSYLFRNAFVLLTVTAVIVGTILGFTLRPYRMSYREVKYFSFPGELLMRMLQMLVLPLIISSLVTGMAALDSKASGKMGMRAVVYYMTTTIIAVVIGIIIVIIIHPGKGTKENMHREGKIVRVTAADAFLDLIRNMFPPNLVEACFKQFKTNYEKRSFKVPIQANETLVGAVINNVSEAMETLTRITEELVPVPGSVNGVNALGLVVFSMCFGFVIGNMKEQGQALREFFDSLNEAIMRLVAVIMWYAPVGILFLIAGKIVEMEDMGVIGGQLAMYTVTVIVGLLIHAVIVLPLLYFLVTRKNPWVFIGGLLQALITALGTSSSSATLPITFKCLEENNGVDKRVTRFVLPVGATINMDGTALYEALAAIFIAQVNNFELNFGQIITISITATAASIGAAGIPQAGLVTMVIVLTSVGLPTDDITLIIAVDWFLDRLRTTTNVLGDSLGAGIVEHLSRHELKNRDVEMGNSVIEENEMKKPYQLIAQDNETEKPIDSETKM
log2 fold change [1]: -0.031 | log2 fold change [2]: 0.003 | log2 fold change [3]: -0.016 | log2 fold change [4]: 0.17 | log2 fold change [5]: 0.039

RB1CC1 (UniProt Q8TDY2)
UniProt Q8TDY2, sequence (Q8TDY2 whole entry, looked up): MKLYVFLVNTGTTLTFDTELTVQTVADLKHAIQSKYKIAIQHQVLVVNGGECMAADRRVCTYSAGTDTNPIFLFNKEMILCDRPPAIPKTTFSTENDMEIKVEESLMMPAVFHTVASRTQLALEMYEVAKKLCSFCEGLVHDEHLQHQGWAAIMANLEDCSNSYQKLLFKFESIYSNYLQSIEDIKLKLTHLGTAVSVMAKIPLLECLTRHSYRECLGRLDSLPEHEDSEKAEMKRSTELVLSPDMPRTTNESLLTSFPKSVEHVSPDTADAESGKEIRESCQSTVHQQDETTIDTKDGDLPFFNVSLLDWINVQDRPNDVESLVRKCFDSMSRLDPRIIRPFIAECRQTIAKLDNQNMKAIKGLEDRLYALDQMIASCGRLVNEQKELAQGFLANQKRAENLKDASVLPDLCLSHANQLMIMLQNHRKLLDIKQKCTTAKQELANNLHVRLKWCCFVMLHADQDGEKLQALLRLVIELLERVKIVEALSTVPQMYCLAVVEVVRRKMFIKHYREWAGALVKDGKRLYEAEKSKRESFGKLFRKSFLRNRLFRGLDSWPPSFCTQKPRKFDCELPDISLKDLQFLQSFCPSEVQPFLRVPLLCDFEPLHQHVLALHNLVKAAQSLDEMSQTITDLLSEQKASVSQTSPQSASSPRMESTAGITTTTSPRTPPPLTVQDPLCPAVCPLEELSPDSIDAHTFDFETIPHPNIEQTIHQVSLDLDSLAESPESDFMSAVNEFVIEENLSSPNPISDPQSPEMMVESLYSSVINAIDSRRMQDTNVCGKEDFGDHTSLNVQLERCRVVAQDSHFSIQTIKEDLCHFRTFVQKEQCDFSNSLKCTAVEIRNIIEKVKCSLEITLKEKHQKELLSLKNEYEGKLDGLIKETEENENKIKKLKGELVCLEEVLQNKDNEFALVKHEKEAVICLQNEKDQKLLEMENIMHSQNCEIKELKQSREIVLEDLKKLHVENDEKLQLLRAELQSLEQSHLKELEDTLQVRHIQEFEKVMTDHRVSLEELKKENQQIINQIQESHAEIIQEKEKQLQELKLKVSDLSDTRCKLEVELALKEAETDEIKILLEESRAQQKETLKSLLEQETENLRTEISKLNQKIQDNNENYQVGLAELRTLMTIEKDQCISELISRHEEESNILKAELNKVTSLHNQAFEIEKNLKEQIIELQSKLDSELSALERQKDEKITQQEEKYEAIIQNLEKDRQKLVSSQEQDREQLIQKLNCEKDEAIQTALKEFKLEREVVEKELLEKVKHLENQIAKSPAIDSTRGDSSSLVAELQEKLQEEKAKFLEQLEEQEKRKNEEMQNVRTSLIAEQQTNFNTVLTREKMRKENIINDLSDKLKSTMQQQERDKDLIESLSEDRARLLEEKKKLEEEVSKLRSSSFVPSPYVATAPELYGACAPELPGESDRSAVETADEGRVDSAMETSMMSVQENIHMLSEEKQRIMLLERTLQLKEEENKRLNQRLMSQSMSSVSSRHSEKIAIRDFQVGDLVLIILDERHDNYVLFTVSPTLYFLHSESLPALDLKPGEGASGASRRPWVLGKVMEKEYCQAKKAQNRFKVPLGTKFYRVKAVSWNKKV
log2 fold change [1]: 0.198 | log2 fold change [2]: 0.096 | log2 fold change [3]: 0.032 | log2 fold change [4]: 0.029 | log2 fold change [5]: -0.063

SCO2 (UniProt O43819)
log2 fold change [1]: -0.03 | log2 fold change [2]: -0.108 | log2 fold change [3]: -0.041 | log2 fold change [4]: -0.098 | log2 fold change [5]: 0.023

SGPL1 (UniProt O95470)
log2 fold change [1]: 0.041 | log2 fold change [2]: -0.014 | log2 fold change [3]: 0.005 | log2 fold change [4]: 0.049 | log2 fold change [5]: -0.004

RPS20 isoform 2 (UniProt P60866)
log2 fold change [1]: -0.002 | log2 fold change [2]: -0.114 | log2 fold change [3]: -0.051 | log2 fold change [4]: 0.059 | log2 fold change [5]: 0

RECQL (UniProt P46063)
log2 fold change [1]: -0.012 | log2 fold change [2]: 0.087 | log2 fold change [3]: 0.015 | log2 fold change [4]: -0.029 | log2 fold change [5]: -0.02

RETSAT (UniProt Q6NUM9)
UniProt Q6NUM9, sequence (Q6NUM9 whole entry, looked up): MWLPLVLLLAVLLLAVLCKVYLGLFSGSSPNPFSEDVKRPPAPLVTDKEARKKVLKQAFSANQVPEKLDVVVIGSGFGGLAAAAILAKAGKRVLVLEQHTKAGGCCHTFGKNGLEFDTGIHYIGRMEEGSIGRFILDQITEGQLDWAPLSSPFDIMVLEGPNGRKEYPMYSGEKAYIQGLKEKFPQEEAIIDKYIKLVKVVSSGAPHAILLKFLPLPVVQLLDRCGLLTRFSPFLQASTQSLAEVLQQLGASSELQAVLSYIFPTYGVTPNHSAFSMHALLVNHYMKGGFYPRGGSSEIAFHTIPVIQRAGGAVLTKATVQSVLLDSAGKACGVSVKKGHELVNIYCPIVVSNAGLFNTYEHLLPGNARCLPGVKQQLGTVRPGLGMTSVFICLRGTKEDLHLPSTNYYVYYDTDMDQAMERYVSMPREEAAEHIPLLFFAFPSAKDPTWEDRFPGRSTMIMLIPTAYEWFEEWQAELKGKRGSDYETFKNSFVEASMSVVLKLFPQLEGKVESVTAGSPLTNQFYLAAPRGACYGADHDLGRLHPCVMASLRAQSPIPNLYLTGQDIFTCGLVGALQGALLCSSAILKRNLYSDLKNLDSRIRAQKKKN
log2 fold change [1]: 0.028 | log2 fold change [2]: 0.114 | log2 fold change [3]: 0.119 | log2 fold change [4]: -0.15 | log2 fold change [5]: 0.042

RCOR3 isoform 3 (UniProt Q9P2K3)
log2 fold change [1]: -0.139 | log2 fold change [2]: 0.087 | log2 fold change [3]: 0.111 | log2 fold change [4]: -0.06 | log2 fold change [5]: 1.27 (active)

RCOR1 (UniProt Q9UKL0)
log2 fold change [1]: -0.113 | log2 fold change [2]: 0.021 | log2 fold change [3]: 0.114 | log2 fold change [4]: 0.006 | log2 fold change [5]: 0.856 (active)

SAAL1 (UniProt Q96ER3)
log2 fold change [1]: -0.054 | log2 fold change [2]: 0.03 | log2 fold change [3]: 0.046 | log2 fold change [4]: 0.109 | log2 fold change [5]: -0.043

RPS2 (UniProt P15880)
log2 fold change [1]: 0.123 | log2 fold change [2]: -0.222 | log2 fold change [3]: -0.222 | log2 fold change [4]: 0.113 | log2 fold change [5]: 0

RPA3 (UniProt P35244)
log2 fold change [1]: 0.008 | log2 fold change [2]: 0.09 | log2 fold change [3]: -0.055 | log2 fold change [4]: -0.146 | log2 fold change [5]: -0.03

RPS18 (UniProt P62269)
log2 fold change [1]: 0.088 | log2 fold change [2]: -0.125 | log2 fold change [3]: -0.04 | log2 fold change [4]: 0.099 | log2 fold change [5]: 0.004

RBM22 (UniProt Q9NW64)
log2 fold change [1]: 0.033 | log2 fold change [2]: -0.022 | log2 fold change [3]: -0.013 | log2 fold change [4]: 0.027 | log2 fold change [5]: 0.049

RPAIN isoform 8 (UniProt Q86UA6)
log2 fold change [1]: 0.026 | log2 fold change [2]: 0.057 | log2 fold change [3]: 0.046 | log2 fold change [4]: -0.038 | log2 fold change [5]: 0.006

SDHC (UniProt Q99643)
log2 fold change [1]: -0.052 | log2 fold change [2]: 0.004 | log2 fold change [3]: -0.056 | log2 fold change [4]: -0.018 | log2 fold change [5]: 0.163

RNASEH2A (UniProt O75792)
log2 fold change [1]: -0.008 | log2 fold change [2]: 0.065 | log2 fold change [3]: 0.183 | log2 fold change [4]: -0.025 | log2 fold change [5]: -0.01

REL (UniProt Q04864)
log2 fold change [1]: 0.058 | log2 fold change [2]: 0.048 | log2 fold change [3]: 0.046 | log2 fold change [4]: 0.037 | log2 fold change [5]: 0.065

RPL31 (UniProt P62899)
log2 fold change [1]: 0.106 | log2 fold change [2]: -0.241 | log2 fold change [3]: -0.22 | log2 fold change [4]: 0.202 | log2 fold change [5]: 0

RETREG3 (UniProt Q86VR2)
UniProt Q86VR2, sequence (Q86VR2 whole entry, looked up): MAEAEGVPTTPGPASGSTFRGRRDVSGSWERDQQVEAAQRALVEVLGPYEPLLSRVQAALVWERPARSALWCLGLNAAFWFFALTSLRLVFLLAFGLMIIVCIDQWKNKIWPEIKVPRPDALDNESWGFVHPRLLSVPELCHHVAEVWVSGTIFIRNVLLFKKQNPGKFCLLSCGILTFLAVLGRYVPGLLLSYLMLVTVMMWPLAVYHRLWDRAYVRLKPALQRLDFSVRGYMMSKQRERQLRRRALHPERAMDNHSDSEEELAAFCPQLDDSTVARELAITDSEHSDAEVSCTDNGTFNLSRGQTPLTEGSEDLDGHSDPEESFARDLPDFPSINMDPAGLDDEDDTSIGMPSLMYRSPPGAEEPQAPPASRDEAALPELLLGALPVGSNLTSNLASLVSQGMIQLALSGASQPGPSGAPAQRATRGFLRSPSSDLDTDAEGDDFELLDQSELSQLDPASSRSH
log2 fold change [1]: 0.076 | log2 fold change [2]: 0.085 | log2 fold change [3]: 0.007 | log2 fold change [4]: -0.046 | log2 fold change [5]: -0.037

RMC1 (UniProt Q96DM3)
log2 fold change [1]: -0.009 | log2 fold change [2]: 0.064 | log2 fold change [3]: 0.1 | log2 fold change [4]: 0.019 | log2 fold change [5]: 0.063

RBM26 isoform 2 (UniProt Q5T8P6)
log2 fold change [1]: -0.068 | log2 fold change [2]: 0.016 | log2 fold change [3]: 0.144 | log2 fold change [4]: -0.011 | log2 fold change [5]: 0.012

SEC16A isoform 5 (UniProt O15027)
log2 fold change [1]: 0.014 | log2 fold change [2]: 0.012 | log2 fold change [3]: 0.154 | log2 fold change [4]: 0.011 | log2 fold change [5]: -0.006
